# Screening data (PubChem BioAssay)
# VCAM1 TNFa inh: reduces TNF alpha induced VCAM1 expression in HUVEC; HUVEC TNFa-induced VCAM-1 immunofluorescence, high-content imaging; inhibition, % at 2 µM; 95,000 compounds, 0.48% hits;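 active = inhibition above the batch mean plus 3 SD, with images confirmed as a hit by eye, cut at about 37% in these data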
# S1P2 antag: blocks the human S1P2 receptor; 97,000 compounds, 0.21% hits; inhibition, % at 5 µM; O95136; cell-based S1P2 antagonist assay, inhibition at 5 uM; in the data active = inhibition above about 45%;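 note: CRE beta-lactamase reporter cells expressing human S1P2 stimulated with S1P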
# Target sequence (O95136 whole entry, looked up): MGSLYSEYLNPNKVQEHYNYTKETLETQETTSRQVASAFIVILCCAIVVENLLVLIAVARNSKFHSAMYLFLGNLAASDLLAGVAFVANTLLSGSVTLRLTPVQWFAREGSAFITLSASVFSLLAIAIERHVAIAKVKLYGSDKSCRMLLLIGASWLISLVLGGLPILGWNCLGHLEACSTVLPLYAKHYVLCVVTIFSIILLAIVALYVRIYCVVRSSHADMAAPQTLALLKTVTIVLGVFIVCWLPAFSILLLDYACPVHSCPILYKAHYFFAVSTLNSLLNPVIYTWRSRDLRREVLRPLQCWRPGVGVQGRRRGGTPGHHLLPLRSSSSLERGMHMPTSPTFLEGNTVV
# S1P2 agonist: agonists of human S1P2 receptor; O95136; S1P2-expressing cell line, agonist reporter read-out; activation, % at 4.5 µM; 97,000 compounds, 0.46% hits; in the data active = activation above about 16%
# HUVEC tox TNFa: HUVEC cytotoxicity counter-screen, TNF alpha stimulated; HUVEC TNFalpha-stimulated, Hoechst cell count, imaging; cell count reduction, % at 2 µM; 93,000 compounds, 0.17% hits;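 active = cell count reduction exceeding the screen mean by over 5 SD, scaled to untreated wells per plate, cut at about 78% in these data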;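 note: cells counted after 24 h of TNF alpha exposure following the 1 h pretreatment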
# E-sel TNF inh: TNF alpha driven E-selectin expression inhibition. inhibition, % at 2 µM. HUVEC TNFa-induced E-selectin immunofluorescence, high content. 120,000 compounds, 0.71% hits. AID 1246;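 active = inhibition above the batch mean plus 3 SD, and confirmed as a hit on visual image review, cut at about 43% in these data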
# F-actin modifier: modifiers of cytoskeleton assembly; HUVEC TNFa F-actin phalloidin imaging, high content; inhibition, % at 2 µM; 91,000 compounds, 0.18% hits; AID 836;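 active = inhibition above the batch mean plus 3 SD and confirmed as a hit by visual image inspection, cut at about 30% in these data, passing the limit was not always enough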
# Numbers stand for hits; i = inactive; nt = not tested or not shown. Sampled rows, rich in hits. Any-hit rate of the full collection: about 1.6%.
SMILES,VCAM1 TNFa inh,S1P2 antag,S1P2 agonist,HUVEC tox TNFa,E-sel TNF inh,F-actin modifier
O=S(=O)(c1ccc2c(c1)OCCCO2)N1CCNCC1,84.0,i,i,84.3,nt,i
CCCCCCNc1cc2n(c(=O)n1)CCc1cc(OC)c(OC)cc1-2,i,i,30,i,i,i
CCN1C/C(=C\c2cccc([N+](=O)[O-])c2)C(=O)/C(=C/c2cccc([N+](=O)[O-])c2)C1,nt,nt,nt,nt,100.0,nt
CCOc1ccc(C2=CS/C(=C(\C#N)c3nnc4n3CCCCC4)N2CC)cc1,i,i,i,i,i,i
CC(=O)N[C@@H]1c2c(ccc3ccccc23)OC[C@@H]1COC(C)=O,nt,nt,nt,nt,i,nt
Cc1ccccc1NC(=O)c1ccc(CSc2ncccn2)cc1,i,i,i,i,61,i
COc1ccc(Cc2noc(CN(C)Cc3cccc(-n4cccn4)c3)n2)cc1OC,nt,nt,nt,nt,i,nt
CCNc1cc2n(c(=O)n1)CCc1cc(OC)c(OC)cc1-2,i,i,i,i,i,i
Nc1c(C(=O)NCc2ccc3c(c2)OCO3)c2nc3ccccc3nc2n1CCCN1CCOCC1,i,i,41.1,i,nt,i
COc1ccc(C2=CSC(/N=C/c3ccc(F)cc3)=NN2)cc1,i,i,i,i,i,i
CCOC(=O)C1=C(c2ccccc2)N2CCN=C2S1,i,i,i,i,i,i
COCCNC(=O)c1c(N)n(CCCn2ccnc2)c2nc3ccccc3nc12,i,i,18.1,i,i,i
CCCCOc1ccc(-c2nnn(C(C)(C)C(=O)OC)n2)cc1,i,i,i,i,i,i
CCN1C(=O)c2cccc3c(NC(=O)c4cccc(N5C(=O)CCC5=O)c4)ccc1c23,i,i,i,i,60,i
COC(=O)c1ccc(NC(=O)c2sc3nc(-c4ccccc4)cn3c2C)cc1,i,46.9,i,i,i,i
Cc1cc(=O)n2ccsc2n1,nt,nt,nt,nt,i,nt
COc1cccc(Cn2cnc3c(NS(=O)(=O)c4cc(Cl)ccc4Cl)c(C)c(C)cc32)c1,i,i,i,i,i,i
COCCN(CC(=O)NC1CCCCC1)C(=O)/C=C/C(=O)c1ccc(OC)cc1O,nt,nt,nt,nt,89,nt
CCOC(=O)N1CCN(C(=O)CSCC(=O)Nc2nc(-c3ccc(OC)cc3)cs2)CC1,i,i,i,i,i,i
CCOC(=O)c1c(NC(=O)CSc2n[nH]c(-c3ccco3)n2)sc(C)c1C,i,i,23,i,nt,i
N/C(Cc1cccs1)=N\OC(=O)COc1ccc(Br)cc1Cl,70,i,i,i,i,37
O=C(CN(Cc1cccs1)C(=O)CNS(=O)(=O)c1ccccc1)NC1CCCC1,nt,nt,nt,nt,i,nt
Cn1nc(C(F)(F)F)c(C(=O)Nc2ccc(F)cc2F)c1Sc1ccc(C(F)(F)F)cc1,i,i,i,i,i,63
COC(=O)[C@@]1(Cc2ccc(OC)cc2)[C@H]2c3cc(C(=O)N4CCCC4)n(CCc4c[nH]c5ccc(O)cc45)c3C[C@H]2CN1C(=O)c1ccccc1,nt,nt,nt,nt,i,nt
COc1cc2c(cc1OC)-c1cc(NCc3ccccn3)nc(=O)n1CC2,i,i,i,i,i,i
SMILES,VCAM1 TNFa inh,S1P2 antag,S1P2 agonist,HUVEC tox TNFa,E-sel TNF inh,F-actin modifier
CCOC(=O)N1CCN(C(=O)CSCC(=O)Nc2nc(-c3ccc(-c4ccccc4)cc3)cs2)CC1,i,87,i,i,nt,i
C=CCN1C(c2cccc(C(F)(F)F)c2)=CS/C1=C(/C#N)c1nnc(N2CCOCC2)n1-c1ccccc1,nt,nt,nt,nt,72.1,nt
Nc1c(C(=O)NCCN2CCOCC2)c2nc3ccccc3nc2n1-c1ccc2c(c1)OCO2,nt,nt,nt,nt,i,nt
N=c1nc(N)nc2n1NC(c1ccc(F)cc1)=CS2,55.1,i,i,i,i,i
O=C(O)C1CSC2(CCN(Cc3ccccc3)CC2)N1 (stereo unspecified),i,i,i,i,i,i
C=CCN1C(c2ccc(Br)cc2)=CS/C1=C(/C#N)c1nnc(N2CCOCC2)n1-c1ccccc1,nt,nt,nt,nt,i,nt
O=C(COc1ccc(/C=N/NC(=O)c2ccccc2)cc1)Nc1ccc([N+](=O)[O-])cc1,i,i,i,i,i,i
COc1ccc(/C=N/n2cc(-c3ccccc3)nc2N)cc1,nt,nt,nt,nt,65,nt
Cc1cc2nnc(SCC(=O)Nc3cccc(S(=O)(=O)N4CCOCC4)c3)n2c2ccccc12,nt,nt,nt,nt,i,nt
COc1ccc(-c2cn3c(C)c(C(=O)Nc4ccncc4)sc3n2)cc1,i,i,i,i,i,i
O=C(/C=C/c1ccc2c(c1)OCO2)Nc1nc2ccccc2s1,nt,nt,nt,nt,62,nt
CC(C)(C)OC(=O)NCC(=O)N1CCC(C(=O)O)CC1,i,i,i,i,69,i
CN(C)S(=O)(=O)c1cccc(NC(=O)CNCC2CCCCC2)c1,nt,nt,nt,nt,i,nt
COc1cc2c(cc1OC)-c1cc(NC3CC3)nc(=O)n1CC2,i,i,i,i,nt,i
CCN1C/C(=C/c2ccc(OC)c(O)c2)C(=O)/C(=C/c2ccc(OC)c(O)c2)C1,nt,nt,nt,nt,60.3,nt
O=C(Cn1cc(C(F)(F)F)ccc1=O)N/N=C/c1cccc(Cl)c1,nt,nt,nt,nt,i,nt
CCOC(=O)c1c(NC(=O)c2cccc(N3C(=O)CCC3=O)c2)sc(C)c1C,i,i,16,i,i,i
CC(C)OC(=O)c1c(N)n(CCCN2CCOCC2)c2nc3ccccc3nc12,i,i,i,i,i,i
COc1ccc(-n2nc3c(c2NC(=O)c2ccc(Br)cc2)CS(=O)C3)cc1 (stereo unspecified),i,i,i,i,nt,i
CCC(=NCc1ccc(Cl)c(Cl)c1)c1nc(-c2ccco2)oc1O,nt,nt,nt,nt,i,nt
c1cc2c3c(cccc3c1)NC1(CCCCCC1)N2,nt,nt,nt,nt,i,nt
CN=C(Nc1cc(C)nn1CCC#N)c1ccccc1F,i,i,i,i,i,67
N/C(Cc1cccs1)=N\OC(=O)COc1ccccc1Cl,i,i,i,i,i,i
CC(C)Oc1ccc(/C=N/NC(=O)C(CSCc2ccccc2)NC(=O)c2ccc([N+](=O)[O-])cc2)cc1 (stereo unspecified),i,i,i,i,96,i
COc1ccc(-c2nnc(SCC(=O)N3CCCc4ccccc43)o2)cc1OC,i,i,i,i,i,34
SMILES,VCAM1 TNFa inh,S1P2 antag,S1P2 agonist,HUVEC tox TNFa,E-sel TNF inh,F-actin modifier
O=C1S/C(=C/c2ccc(N3CCOCC3)o2)C(=O)N1Cc1ccc(F)cc1,i,i,i,i,i,i
COc1ccccc1CNC(=O)c1c(N)n(CCCN2CCOCC2)c2nc3ccccc3nc12,i,i,58.4,i,i,i
CN(C)c1ccc(CN(C)C2CCCCC2)cc1,i,i,i,i,i,i
COc1ccc(C(=O)N=c2sc3c(C)ccc(OC)c3n2C)cc1,i,i,i,i,i,i
O=C(CN1CCN(c2ccccc2F)CC1)c1c[nH]c2ccccc12,i,i,i,i,53,i
O=C(NC1CCCCC1)N1CCN(C(=O)c2ccco2)CC1,i,i,i,i,i,nt
CCCOc1ccc(Cn2c(=O)oc3ccc(C)cc32)cc1OC,i,i,29,i,i,i
COc1cc2c(cc1OC)-c1cc(NC3CCCCCCC3)nc(=O)n1CC2,i,i,50,i,i,i
CCOc1ccccc1NS(=O)(=O)c1ccc2c(c1)n(C)c(=O)c(=O)n2C,nt,nt,nt,nt,i,nt
C/C(=N\NC(=O)CN(c1ccccc1Br)S(C)(=O)=O)c1ccc2c(c1)OCCO2,nt,nt,nt,nt,65.8,nt
